In PubChem BioAssay (EPA / NIEHS):
Records with an inconclusive call do not appear. Activity calls are given as the source filed them. Rule for the calls, unless noted: active = hit-call score of the fitted dose curve at least 0.9, where 1 is the maximum; inconclusive = response in the unintended direction; inactive = score below 0.9.

How the values were obtained:
PGR (gene 5241) [1] = molecular target: PGR (gene 5241) (UniProt P06401); test: TOX21_PR_BLA_Followup_Antagonist_ratio: Tox21 HEK293 Progesterone Receptor (PR) Antagonism Beta-lactamase Follow-Up Assay, Ratio (AID 2283934);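 note: PR-UAS-bla HEK293T cells stimulated with 1 nM R5020 agonist for 16 hr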
Chain of PGR (gene 5241) (P06401 whole entry, looked up): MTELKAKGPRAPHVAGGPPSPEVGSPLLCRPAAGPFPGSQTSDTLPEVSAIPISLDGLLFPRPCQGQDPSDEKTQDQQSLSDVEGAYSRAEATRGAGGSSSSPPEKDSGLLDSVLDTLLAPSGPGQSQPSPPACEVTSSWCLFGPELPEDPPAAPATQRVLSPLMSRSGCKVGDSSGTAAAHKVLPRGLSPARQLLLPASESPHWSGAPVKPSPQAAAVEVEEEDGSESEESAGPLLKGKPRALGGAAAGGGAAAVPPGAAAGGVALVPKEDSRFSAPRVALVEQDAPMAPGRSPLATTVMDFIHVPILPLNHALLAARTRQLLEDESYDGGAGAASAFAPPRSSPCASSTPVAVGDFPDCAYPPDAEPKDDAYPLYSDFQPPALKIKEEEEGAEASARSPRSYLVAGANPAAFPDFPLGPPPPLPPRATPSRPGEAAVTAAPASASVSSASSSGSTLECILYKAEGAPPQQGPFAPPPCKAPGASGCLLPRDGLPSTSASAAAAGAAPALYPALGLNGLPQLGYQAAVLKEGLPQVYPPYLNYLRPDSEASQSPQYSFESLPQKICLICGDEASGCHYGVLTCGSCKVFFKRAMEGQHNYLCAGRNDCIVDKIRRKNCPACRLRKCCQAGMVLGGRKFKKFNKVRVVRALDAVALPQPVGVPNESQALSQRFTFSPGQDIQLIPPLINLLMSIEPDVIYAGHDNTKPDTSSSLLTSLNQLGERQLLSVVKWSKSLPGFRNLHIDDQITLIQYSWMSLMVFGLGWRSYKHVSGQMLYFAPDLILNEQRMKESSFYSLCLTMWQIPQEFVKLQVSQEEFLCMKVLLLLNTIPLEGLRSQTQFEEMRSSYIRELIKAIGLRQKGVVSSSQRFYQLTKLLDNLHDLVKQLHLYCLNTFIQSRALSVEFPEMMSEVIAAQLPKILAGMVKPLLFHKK
Outline: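 Cells are plated, rested 6 hr, then dosed with test compound in DMSO and challenged with 1 nM promegestone. After 16 hr incubation, substrate loading for 2 h at room temperature precedes fluorescence reading; viability is measured in the same wells.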

[2] = TOX21_PR_BLA_Followup_Agonist_viability: Viability Assessment in the Tox21 HEK293 Progesterone Receptor (PR) Agonism Beta-lactamase Follow-Up Assay (AID 2283935);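 note: signal loss means lower viability so actives are cytotoxic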
Outline: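 Cells were plated in medium with 2% charcoal-stripped FBS and rested 6 hr. Compounds in DMSO were then added for 16 hr at 37C, followed by the FRET substrate step and CellTiter-Glo luminescence after 30 min.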

[3] = TOX21_PR_BLA_Followup_Antagonist_viability: Viability Assessment in the Tox21 HEK293 Progesterone Receptor (PR) Antagonism Beta-lactamase Follow-Up Assay (AID 2283936);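 note: cells exposed to compound with R5020 agonist for 16 h; hits lower the luminescence signal meaning cytotoxicity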
Outline: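 PR-UAS-bla HEK293T cells in medium with 2% charcoal-stripped FBS were treated with compounds plus R5020 for 16 hr at 37C. After the beta-lactamase read, CellTiter-Glo was added to the same wells and luminescence read after 30 min at room temperature.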

PGR (gene 5241) [4] = molecular target: PGR (gene 5241) (UniProt P06401); test: TOX21_PR_LUC_Followup_Antagonist: Tox21 HEK293 Progesterone Receptor (PR) Antagonism Luciferase Follow-Up Assay (AID 2283938);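 note: curve fitted upward as signal gain over DMSO baseline despite antagonist label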
Outline: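 HEK293-PR-A-luc cells were precultured 5 days in medium with 10% charcoal-stripped FBS, seeded 3,000/well, then exposed to compounds in DMSO for 16 h at 37C. Luciferase was read by ONE-Glo luminescence after 30 min at room temperature.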

[5] = TOX21_PR_LUC_Followup_Antagonist_viability: Viability Assessment in the Tox21 HEK293 Progesterone Receptor (PR) Antagonism Luciferase Follow-Up Assay (AID 2283940)
Outline: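 HEK293-PR-A-luc, 3,000 cells/well; 5 h at 37C/0% CO2; compound pin transfer; 16 h incubation; CellTiter-Glo ATP luminescence, signal loss = cytotoxicity.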

[6] = TOX21_PR_LUC_Followup_Agonist_viability: Viability Assessment in the Tox21 HEK293 Progesterone Receptor (PR) Agonism Luciferase Follow-Up Assay (AID 2283941);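 note: loss of signal means cytotoxicity so actives lower viability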
Outline: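 Multiplexed viability endpoint of the PR agonist luciferase follow-up: HEK293-PR-A-luc cells treated 16 h at 37C, with viability scored as decrease in CellTiter-Glo ATP signal.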

[7] = molecular target: Thyroid hormone receptor alpha (Rattus norvegicus) + Thyroid hormone receptor beta (Rattus norvegicus) (UniProt P18113+P63059); test: TOX21_TR_LUC_GH3_Antagonist_Followup: Tox21 GH3 Thyroid Hormone Receptor Antagonism Luciferase Follow-Up Assay (AID 2283942)
Outline: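 Loss of T3-driven (1.0 nM final) reporter activity in GH3 cells was read by ONE-Glo luminescence after 24 h incubation at 37C; 15-point compound series spanned 92 uM to 5nM final, 1,500 cells/well.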

THRA (gene 7067) = THRA (gene 7067) (UniProt P10827); test: TOX21_TRA_COA_Antagonist_Followup_ratio: Tox21 Thyroid Hormone Receptor alpha Antagonism through Coactivator Recruitment Follow-Up Assay, Ratio (AID 2283953)
Chain of THRA (gene 7067) (P10827 whole entry, looked up, the tested form may be a part): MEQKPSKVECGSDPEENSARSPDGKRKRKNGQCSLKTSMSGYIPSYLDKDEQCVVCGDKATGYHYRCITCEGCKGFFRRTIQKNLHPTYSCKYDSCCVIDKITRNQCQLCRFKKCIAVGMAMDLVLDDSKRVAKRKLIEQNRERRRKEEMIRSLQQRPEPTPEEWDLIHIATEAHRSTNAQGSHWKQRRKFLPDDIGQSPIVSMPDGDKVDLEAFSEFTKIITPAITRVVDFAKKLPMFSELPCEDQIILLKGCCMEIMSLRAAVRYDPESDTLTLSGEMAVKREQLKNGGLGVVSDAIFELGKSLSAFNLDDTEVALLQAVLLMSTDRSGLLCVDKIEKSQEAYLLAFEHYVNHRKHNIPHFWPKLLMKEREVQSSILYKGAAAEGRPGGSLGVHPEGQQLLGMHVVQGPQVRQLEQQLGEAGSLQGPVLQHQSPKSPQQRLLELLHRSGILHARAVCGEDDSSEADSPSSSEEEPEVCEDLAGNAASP
Outline: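 GST-TRα LBD 2.5 nM, BSA 0.10%, + cpd; then FITC-SRC-2 peptide 200 nM + Tb-anti-GST Ab 2 nM. TR-FRET ratio 520/495 nm. Norm: DMSO = 0%, T3 = 100%.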

[8] = TOX21_TRB_BLA_Antagonist_Followup_viability: Viability Assessment in the Tox21 Thyroid Hormone Receptor beta Antagonism Beta-lactamase (BLA) Follow-Up Assay (AID 2283961)
Outline: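 HEK293T cells stably expressing GAL4-DBD/human TRβ-LBD with UAS-bla reporter, 3,000 cells/well in phenol red-free DMEM, 2% charcoal-stripped FBS. Compounds at 11 concentrations in triplicate, 18 h at 37C/5% CO2; viability by CellTiter-Glo luminescence after 30 min at room temperature.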

THRB (gene 7068) = THRB (gene 7068) (UniProt P10828); test: TOX21_TRB_COA_Antagonist_Followup_ratio: Tox21 Thyroid Hormone Receptor beta Antagonism through Coactivator Recruitment Follow-Up Assay, Ratio (AID 2283967)
Chain of THRB (gene 7068) (P10828 whole entry, looked up, the tested form may be a part): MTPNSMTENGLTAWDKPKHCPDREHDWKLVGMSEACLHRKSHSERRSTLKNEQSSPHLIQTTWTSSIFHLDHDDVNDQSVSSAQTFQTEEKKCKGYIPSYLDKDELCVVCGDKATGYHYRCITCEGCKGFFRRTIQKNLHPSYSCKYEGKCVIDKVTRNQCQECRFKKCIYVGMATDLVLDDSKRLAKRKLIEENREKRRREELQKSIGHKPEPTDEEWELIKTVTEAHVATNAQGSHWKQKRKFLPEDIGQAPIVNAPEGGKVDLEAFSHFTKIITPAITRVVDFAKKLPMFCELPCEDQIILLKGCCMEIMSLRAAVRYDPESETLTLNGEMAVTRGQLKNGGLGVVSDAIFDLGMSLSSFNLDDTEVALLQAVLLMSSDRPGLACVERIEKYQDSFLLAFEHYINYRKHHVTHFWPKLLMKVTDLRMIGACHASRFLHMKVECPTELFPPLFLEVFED
Outline: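 Coactivator recruitment to the GST-tagged TRb ligand-binding domain (5.0 nM) was read as the 520/495 nm TR-FRET ratio, using 200 nM fluorescein SRC-2 peptide and 2 nM terbium anti-GST. Scaled between DMSO and T3 wells; loss of signal fitted.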

[9] = TOX21_TR_RXR_BLA_Antagonist_Followup_viability: Viability Assessment in the Tox21 Thyroid Hormone Receptor beta Retinoid X Receptor alpha (RXRa) Antagonism Beta-lactamase (BLA) Follow-Up Assay (AID 2283979)
Outline: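 Follow-up compounds (11 concentrations, triplicate) were incubated 16 h at 37C/5% CO2 with HEK293T RXRa-bla cells seeded at 2,500/well in charcoal-stripped-serum medium. ATP content by CellTiter-Glo luminescence gave viability; curves fitted in both directions against DMSO.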

[10] = molecular target: Nucleoli Translocation, AR (gene 367) (UniProt P10275); test: UPITT_HCI_U2OS_AR_TIF2_Nucleoli_Antagonist: University of Pittsburgh U2OS Androgen Receptor-Transcriptional Intermediary Factor 2 (AR-TIF2) Antagonism High Content Imaging Assay for Nucleoli Translocation (AID 2283997)
Chain of Nucleoli Translocation, AR (gene 367) (P10275 whole entry, looked up, the tested form may be a part): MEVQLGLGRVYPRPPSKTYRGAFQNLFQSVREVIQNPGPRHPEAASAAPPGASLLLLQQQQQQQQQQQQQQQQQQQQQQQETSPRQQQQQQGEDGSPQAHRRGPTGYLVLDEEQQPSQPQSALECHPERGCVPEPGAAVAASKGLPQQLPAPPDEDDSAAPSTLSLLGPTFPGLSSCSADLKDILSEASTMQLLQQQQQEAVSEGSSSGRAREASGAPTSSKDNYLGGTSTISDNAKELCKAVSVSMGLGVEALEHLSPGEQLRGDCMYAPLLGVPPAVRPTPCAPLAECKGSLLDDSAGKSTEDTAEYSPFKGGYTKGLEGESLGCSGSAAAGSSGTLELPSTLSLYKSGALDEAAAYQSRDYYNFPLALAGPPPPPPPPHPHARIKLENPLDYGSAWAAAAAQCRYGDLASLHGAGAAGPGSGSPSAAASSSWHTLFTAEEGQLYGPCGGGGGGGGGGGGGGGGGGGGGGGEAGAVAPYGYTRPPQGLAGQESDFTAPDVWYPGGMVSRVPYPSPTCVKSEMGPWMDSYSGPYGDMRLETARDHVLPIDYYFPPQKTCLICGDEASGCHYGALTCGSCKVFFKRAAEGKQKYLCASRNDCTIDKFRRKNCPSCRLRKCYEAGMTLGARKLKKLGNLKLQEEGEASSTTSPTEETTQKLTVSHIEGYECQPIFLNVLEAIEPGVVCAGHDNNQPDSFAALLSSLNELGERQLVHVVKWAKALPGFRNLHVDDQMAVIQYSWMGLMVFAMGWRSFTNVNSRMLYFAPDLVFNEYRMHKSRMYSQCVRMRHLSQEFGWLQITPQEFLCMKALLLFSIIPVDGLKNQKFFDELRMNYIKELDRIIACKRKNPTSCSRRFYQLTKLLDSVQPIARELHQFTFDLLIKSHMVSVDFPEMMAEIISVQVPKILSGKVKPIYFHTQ
Outline: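 Antagonism is read as loss of nucleolar AR-RFP signal relative to DHT, imaged in U2OS cells also carrying GFP-TIF2. Compounds screened at 20 uM final, 0.2% DMSO; primary actives retested in triplicate.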

[11] = molecular target: Nucleoli Translocation, AR (gene 367) (UniProt P10275); test: UPITT_HCI_U2OS_AR_TIF2_Nucleoli_Agonist: University of Pittsburgh U2OS Androgen Receptor-Transcriptional Intermediary Factor 2 (AR-TIF2) Agonism High Content Imaging Assay for Nucleoli Translocation (AID 2283998)
Outline: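 Cells express human AR fused to red fluorescent protein and TIF2 fused to GFP. Red fluorescence in the nucleolar region was quantified by high-content imaging and fitted as gain-of-signal against a DMSO baseline. Compounds were tested at 0.195 to 50 uM final (0.5% DMSO).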

[12] = molecular target: Ratio of Nucleoli Translocation and Cytoplasm, AR (gene 367) (UniProt P10275); test: UPITT_HCI_U2OS_AR_TIF2_Nucleoli_Cytoplasm_Ratio_Agonist: University of Pittsburgh U2OS Androgen Receptor-Transcriptional Intermediary Factor 2 (AR-TIF2) Agonism High Content Imaging Assay for Ratio of Nucleoli Translocation and Cytoplasm (AID 2284000);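 note: hits raise the red nucleolar to cytoplasm ratio above vehicle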
Chain of Ratio of Nucleoli Translocation and Cytoplasm, AR (gene 367) (P10275 whole entry, looked up): as the sequence (P10275 whole entry, looked up, the tested form may be a part) above
Outline: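 Compounds tested at 20 uM final in primary screen (0.2% DMSO) and 0.195-50 uM final in dose-response (0.5% DMSO). Imaging of human U2OS cells bearing RFP-AR and GFP-TIF2; endpoint is nucleoli/cytoplasm red signal ratio, positive direction relative to DMSO.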

[13] = CCTE_Harrill_HTTr_Viability_MCF7: CCTE's 6-hour Cell Viability Assessment for the High-Throughput Transcriptomics (HTTr) Platform, in MCF-7 cells cultured in DMEM + 10% fetal bovine serum, Harrill Lab (AID 2284010; active = hit-call score of the fitted dose curve at least 0.9, where 1 is the maximum; inactive = score below 0.9)
Outline: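 Read-out is propidium iodide gain of signal by high-content imaging, reflecting membrane integrity loss. Measurements are taken 6 h after dosing, eight concentrations per chemical, with DMSO serving as baseline for bidirectional curve fitting.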

[14] = CCTE_Harrill_HTTr_Apoptosis_MCF7: CCTE's 6-hour Apoptosis Assessment for the High-Throughput Transcriptomics (HTTr) Platform, in MCF-7 cells cultured in DMEM + 10% fetal bovine serum, Harrill Lab (AID 2284011; active = hit-call score of the fitted dose curve at least 0.9, where 1 is the maximum; inactive = score below 0.9)
Outline: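 MCF-7 cells in DMEM + 10% fetal bovine serum were exposed to chemicals for 6 hours over an eight-point dilution series. Caspase-3/7 activation was imaged by high content imaging with CellEvent Caspase 3/7 Green; bidirectional fitting used DMSO as baseline.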

PGR (gene 5241) [15] = molecular target: PGR (gene 5241) (UniProt P06401); test: TOX21_PR_BLA_Followup_Agonist_ratio: Tox21 HEK293 Progesterone Receptor (PR) Agonism Beta-lactamase Follow-Up Assay, Ratio (AID 2283933)
Outline: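 Cells were seeded and held 6 hr before compound addition, exposed for 16 hr at 37C, then given FRET substrate for 2 hr at room temperature. Agonism was scored from the blue/green substrate cleavage ratio against DMSO controls.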

PGR (gene 5241) [16] = molecular target: PGR (gene 5241) (UniProt P06401); test: TOX21_PR_LUC_Followup_Agonist: Tox21 HEK293 Progesterone Receptor (PR) Agonism Luciferase Follow-Up Assay (AID 2283937; active = hit-call score of the fitted dose curve at least 0.9, where 1 is the maximum; inactive = score below 0.9)
Outline: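 Seed HEK293-PR-A-luc cells, wait 5 h, add compounds in DMSO, incubate 16 h at 37C, add ONE-Glo, read luminescence after 30 min. Activity is increase over DMSO controls; run with a viability counter-screen.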

[17] = molecular target: Retinoic acid receptor RXR-alpha (Homo sapiens) (UniProt P19793); test: TOX21_TR_RXR_BLA_Antagonist_Followup_ratio: Tox21 Thyroid Hormone Receptor beta Retinoid X Receptor alpha (RXRa) Antagonism Beta-lactamase (BLA) Follow-Up Assay, Ratio (AID 2283972)
Chain of Retinoic acid receptor RXR-alpha (Homo sapiens) (P19793 whole entry, looked up): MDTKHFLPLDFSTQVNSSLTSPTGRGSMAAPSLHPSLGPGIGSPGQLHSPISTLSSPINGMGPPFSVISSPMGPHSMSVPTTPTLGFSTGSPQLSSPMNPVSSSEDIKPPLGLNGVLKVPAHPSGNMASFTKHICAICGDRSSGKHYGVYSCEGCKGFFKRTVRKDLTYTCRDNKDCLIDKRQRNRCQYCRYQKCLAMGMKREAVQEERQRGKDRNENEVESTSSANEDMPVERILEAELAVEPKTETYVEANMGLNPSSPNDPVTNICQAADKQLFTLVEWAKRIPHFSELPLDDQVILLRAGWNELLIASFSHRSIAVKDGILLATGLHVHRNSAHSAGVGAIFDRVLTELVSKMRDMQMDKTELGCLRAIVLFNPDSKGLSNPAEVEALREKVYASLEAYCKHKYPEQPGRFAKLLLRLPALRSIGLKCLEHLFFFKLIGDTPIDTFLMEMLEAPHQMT
Outline: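 RXRa-UAS-bla HEK293T cells in phenol red-free DMEM with 2% charcoal-stripped FBS; compounds at 11 concentrations in triplicate, 16 h at 37C. LiveBLAzer FRET-B/CCF4-AM substrate 2 h at room temperature; read as 460:530 nm ratio versus DMSO.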

Measured: AC50

C/C=C1/C(=O)C[C@H]2[C@@H]3CCC4=CC(=O)CC[C@]4(C)[C@H]3CC[C@]12C
not listed: [10] | [11] | [12] | [13] | [14] | PGR (gene 5241) [15] | PGR (gene 5241) [16] | [17]
inactive: all other assays above

C/C=C1\C(=O)C[C@H]2[C@@H]3CCC4=CC(=O)CC[C@]4(C)[C@H]3CC[C@]12C
inactive: [2] | PGR (gene 5241) [4] | [5] | [6]

CCCCC(C)=O
inactive: [10] | [11] | [12] | [13] | [14]

CC(=O)OCC(=O)[C@@]1(O)[C@H](C)C[C@H]2[C@@H]3CCC4=CC(=O)C=C[C@]4(C)[C@@]3(F)[C@@H](O)C[C@@]21C
inactive: PGR (gene 5241) [1] | [2] | [3] | PGR (gene 5241) [4] | [5]

CC(=O)OCC(=O)[C@H]1CC[C@H]2[C@@H]3CCC4=CC(=O)CC[C@]4(C)[C@H]3CC[C@]12C
active: PGR (gene 5241) [15] 844 nM | PGR (gene 5241) [16] 29.7 nM
not listed: [8] | [10] | [11] | [12] | [13] | [14] | [17]
inactive: all other assays above

C#C[C@]1(O)CC[C@H]2[C@@H]3CCC4=C(CCC(=O)C4)[C@H]3CC[C@@]21C
inactive: [7] | THRA (gene 7067) | [8] | THRB (gene 7068) | [9]

Cc1nc2ccc(CN(C)c3ccc(C(=O)N[C@@H](CCC(=O)O)C(=O)O)s3)cc2c(=O)[nH]1
inactive: [7] | THRB (gene 7068) | [9]

C[C@@H]1C[C@H]2[C@@H]3C[C@H](F)C4=CC(=O)C=C[C@]4(C)[C@@]3(F)[C@@H](O)C[C@]2(C)[C@@]1(O)C(=O)CO
inactive: PGR (gene 5241) [1] | [2] | [3] | [5] | [6]

CC(C)(C)C(O)/C=C/c1ccc2c(c1)OCO2 (centres undefined)
inactive: PGR (gene 5241) [15] | PGR (gene 5241) [1] | [2] | [3] | PGR (gene 5241) [16] | PGR (gene 5241) [4] | [5] | [6]

COc1cc(NCc2ccc3nc(N)nc(N)c3c2C)cc(OC)c1OC
inactive: [7] | THRA (gene 7067) | THRB (gene 7068)
active: [8] 1460 nM | [17] 1760 nM | [9] 1770 nM
